Assay results as given in PubChem BioAssay (Tox21).
Where “and” joins values, the source holds several entries; their conditions need not be identical. Identical values can stand only once. Where a structure was tested more than once in an assay, its records may differ in their call. Calls of active or inactive are those of the source. Unless noted, the call rests on the fitted dose curve; in most records, active means well fitted curve in the direction sought with a large enough effect in the repeat runs; inconclusive means weak or mixed curves; inactive means no such curve, though single readings can be large; an effect the other way counts as inactive or inconclusive.

How the values were obtained:
[1] = target: Estrogen receptor (Homo sapiens) (UniProt P03372); assay: qHTS assay to identify small molecule antagonists of the estrogen receptor alpha (ER-alpha) signaling pathway (AID 743069; active means well fitted curve in the direction sought with a large enough effect in the signal ratio in the repeat runs, not every such curve was filed as active; inconclusive means weak or mixed curves, or effect the other way; inactive means no such curve, though single readings can be large or run the other way; the % refers to the signal ratio; further: potency means the concentration at half of the fitted maximal effect)
How it was run: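 ER-alpha-UAS-bla GripTite HEK293 line; 2% charcoal-stripped FBS overnight; plated, 4 hr 37C/5% CO2; cpd in DMSO + 17beta-estradiol, 18 hr 37C; LiveBLAzer B/G FRET substrate 2 hr RT; fluorescence intensity.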

[2] = qHTS assay to identify small molecule antagonists of the estrogen receptor alpha (ER-alpha) signaling pathway - cell viability counter screen (AID 743074; calls by dose curve;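 further: HEK293 cells carrying ER-alpha-UAS-bla reporter stimulated with 17beta-estradiol; nearly all actives have a fitted effect of over 45% in size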; further: potency means the concentration at half of the fitted maximal effect)
[3] = target: Estrogen receptor (Homo sapiens) (UniProt P03372); assay: qHTS assay to identify small molecule agonists of the estrogen receptor alpha (ER-alpha) signaling pathway (AID 743075; calls by dose curve;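 further: HEK293 GripTite cells with ER-alpha and UAS-driven beta-lactamase reporter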; further: potency means the concentration at half of the fitted maximal effect)
Aromatase (Homo sapiens) = Aromatase (Homo sapiens) (UniProt P11511); assay: qHTS assay to identify aromatase inhibitors (AID 743083); further: nearly all actives have a fitted effect of over 55% in size; further: potency means the concentration at half of the fitted maximal effect
[4] = target: Aryl hydrocarbon receptor (Homo sapiens) (UniProt P35869); assay: qHTS assay to identify small molecule that activate the aryl hydrocarbon receptor (AhR) signaling pathway (AID 743085); further: nearly all actives have a fitted effect of over 15% in size; further: potency means the concentration at half of the fitted maximal effect;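 on activation: HG2L7.5c1 human HepG2 liver cells with stably integrated DRE-driven firefly reporter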
How it was run: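 Measured in HG2L7.5c1 cells: CellTiter-Fluor signal (30 min incubation, 37C) for viability, then luciferase luminescence (30 min, room temperature). Compound contact time was 24 h at 37C, following a 5 h pre-incubation.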

[5] = qHTS assay to identify small molecule that activate the aryl hydrocarbon receptor (AhR) signaling pathway - cell viability counter screen (AID 743086); further: nearly all actives have a fitted effect of over 45% in size; further: potency means the concentration at half of the fitted maximal effect
How it was run: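 Cytotoxicity counter screen: CellTiter-Fluor signal (30 min, 37 C) in 4000 HepG2 cells/well carrying the DRE-luciferase reporter, following 24 h compound exposure at 37 C.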

[6] = target: Peroxisome proliferator-activated receptor gamma (Homo sapiens) (UniProt P37231); assay: qHTS assay to identify small molecule agonists of the peroxisome proliferator-activated receptor gamma (PPARg) signaling pathway (AID 743094; active means well fitted activation curve with a large enough effect in the signal ratio in the repeat runs, not every such curve was filed as active; inconclusive means weak or mixed curves, or effect the other way; inactive means no such curve, though single readings can be large or run the other way; the % refers to the signal ratio; further: potency means the concentration at half of the fitted maximal effect)
How it was run: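 Compounds dissolved in DMSO were added to PPARg UAS-bla HEK293H cells for 17 h at 37C, and reporter expression was quantified by fluorescence intensity after 1 h with LiveBLAzer B/G FRET substrate.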

[7] = qHTS assay for small molecule activators of the heat shock response signaling pathway (AID 743210; active means well fitted activation curve with a large enough effect in the signal ratio in the repeat runs, with a control signal flat, not every such curve was filed as active; inconclusive means weak or mixed curves; the % refers to the signal ratio;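 further: HeLa cells with beta-lactamase reporter driven by heat shock elements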)
How it was run: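 HeLa HSE-bla cells, overnight plating; cpd in DMSO 5 h, 37 C; LiveBLAzer B/G FRET substrate 2.5 h RT; fluorescence intensity read.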

[8] = qHTS assay to identify small molecule agonists of the peroxisome proliferator-activated receptor delta (PPARd) signaling pathway - cell viability counter screen (AID 743211); further: nearly all actives have a fitted effect of over 55% in size; further: potency means the concentration at half of the fitted maximal effect
How it was run: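 Following 5 h plating at 37 C and 5% CO2, PPARd UAS-bla HEK293H cells took up test compounds for 17 h. Viability was quantified by luminescence 30 min after CellTiter-Glo addition at room temperature.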

[9] = system: thyroid hormone receptor (rat, GH3 cells); assay: qHTS assay to identify small molecule agonists of the thyroid receptor (TR) signaling pathway (AID 743066; calls by dose curve)
[10] = target: Peroxisome proliferator-activated receptor delta (Homo sapiens) (UniProt Q03181); assay: qHTS assay to identify small molecule agonists of the peroxisome proliferator-activated receptor delta (PPARd) signaling pathway (AID 743212; calls by dose curve;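 further: HEK293H cells with PPARd UAS beta-lactamase reporter GeneBLAzer system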)
How it was run: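 HEK293H PPARd-bla cells; 5 h preincubation 37 C/5% CO2; compound (DMSO) 37 C; LiveBLAzer B/G FRET substrate 2 h RT; fluorescence intensity.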

[11] = qHTS assay to identify small molecule antagonists of the estrogen receptor alpha (ER-alpha) signaling pathway using the BG1 cell line (AID 743080; calls by dose curve;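 further: BG1 cells stimulated with 17beta-estradiol alongside compound; nearly all actives have a fitted effect of over 25% in size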; further: potency means the concentration at half of the fitted maximal effect); details: BG1Luc4E2 ERE-luciferase antagonist mode, luminescence; activity change, negative = inhibition: at 70.3 µM (top of the series)
How it was run: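 Luminescence from a 4×ERE-luciferase reporter in BG1-Luc-4E2 cells served as read-out. Cells, pre-cultured 5 days in stripped-serum phenol-red-free medium, were exposed to compound with 17beta-estradiol co-stimulation for 21.5 h at 37 C.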

[12] = qHTS assay to identify small molecule antagonists of the estrogen receptor alpha (ER-alpha) signaling pathway using the BG1 cell line - cell viability counter screen (AID 743081);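 further: compound given together with 17beta-estradiol as the ER stimulus; nearly all actives have a fitted effect of over 45% in size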; further: potency means the concentration at half of the fitted maximal effect
[13] = qHTS assay to identify aromatase inhibitors - cell viability counter screen (AID 743084);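 further: cells stimulated with testosterone during compound exposure; nearly all actives have a fitted effect of over 55% in size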; further: potency means the concentration at half of the fitted maximal effect
[14] = qHTS assay to identify small molecule antagonists of the peroxisome proliferator-activated receptor gamma (PPARg) signaling pathway - cell viability counter screen (AID 743194); further: nearly all actives have a fitted effect of over 55% in size; further: potency means the concentration at half of the fitted maximal effect
How it was run: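 Viability was measured as CellTiter-Glo luminescence in GeneBLAzer PPARg UAS-bla HEK293H cells. These cells had been exposed 17 h at 37 C to compounds together with rosiglitazone at 50 nM final, with the beta-lactamase readout taken in the same wells.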

[15] = qHTS assay for small molecule agonists of the antioxidant response element (ARE) signaling pathway - cell viability counter screen (AID 743203; calls by dose curve; further: nearly all actives have a fitted effect of over 55% in size; further: potency means the concentration at half of the fitted maximal effect)
How it was run: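 Following 16 hrs of compound treatment at 37C, HepG2 cells with an ARE-controlled beta-lactamase gene were lysed with CellTiter-Glo. Luminescence was read after 30 min at room temperature.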

[16] = qHTS assay for small molecule activators of the heat shock response signaling pathway - cell viability counter screen (AID 743209); further: nearly all actives have a fitted effect of over 50% in size; further: potency means the concentration at half of the fitted maximal effect
How it was run: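 Readout: CellTiter-Glo luminescence, 30 min at room temperature. System: HSE-bla HeLa cells, 1500/well, plated overnight. Treatment: compounds in DMSO, 5 h at 37 C.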

[17] = target: Estrogen receptor (Homo sapiens) (UniProt P03372); assay: qHTS assay to identify small molecule agonists of the estrogen receptor alpha (ER-alpha) signaling pathway using the BG1 cell line (AID 743079); details: BG1Luc4E2 cells, ERE-luciferase agonist, 22 h; activation: at 70.3 µM (top of the series); further: nearly all actives have a fitted effect of over 20% in size; further: potency means the concentration at half of the fitted maximal effect
[18] = qHTS assay for small molecule agonists of the antioxidant response element (ARE) signaling pathway (AID 743202; active means well fitted activation curve with a large enough effect in the signal ratio in the repeat runs, not every such curve was filed as active; inconclusive means weak or mixed curves, or effect the other way; inactive means no such curve, though single readings can be large or run the other way; the % refers to the signal ratio; further: potency means the concentration at half of the fitted maximal effect)
How it was run: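 Quantitative high-throughput format in HepG2 cells bearing an integrated ARE-beta-lactamase reporter. Compound exposure lasted 16 h at 37 C, and fluorescence was read 2 h after adding LiveBLAzer B/G substrate at room temperature.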

Measured: Potency

Sequence of Aromatase (Homo sapiens) (P11511 whole entry, looked up): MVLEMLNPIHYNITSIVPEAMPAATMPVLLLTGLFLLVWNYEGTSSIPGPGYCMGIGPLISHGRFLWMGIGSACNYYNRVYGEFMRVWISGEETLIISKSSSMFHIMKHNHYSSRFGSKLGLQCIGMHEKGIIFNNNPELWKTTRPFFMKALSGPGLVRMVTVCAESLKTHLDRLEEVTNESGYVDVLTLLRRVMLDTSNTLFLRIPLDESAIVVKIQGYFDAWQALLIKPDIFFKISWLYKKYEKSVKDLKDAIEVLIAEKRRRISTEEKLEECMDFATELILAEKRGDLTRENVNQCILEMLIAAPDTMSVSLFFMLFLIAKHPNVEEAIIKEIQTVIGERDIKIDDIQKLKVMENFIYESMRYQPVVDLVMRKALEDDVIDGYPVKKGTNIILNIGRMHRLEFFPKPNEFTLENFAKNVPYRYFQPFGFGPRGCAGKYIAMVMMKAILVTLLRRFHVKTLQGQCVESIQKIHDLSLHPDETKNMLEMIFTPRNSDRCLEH
Sequence of Peroxisome proliferator-activated receptor delta (Homo sapiens) (Q03181 whole entry, looked up): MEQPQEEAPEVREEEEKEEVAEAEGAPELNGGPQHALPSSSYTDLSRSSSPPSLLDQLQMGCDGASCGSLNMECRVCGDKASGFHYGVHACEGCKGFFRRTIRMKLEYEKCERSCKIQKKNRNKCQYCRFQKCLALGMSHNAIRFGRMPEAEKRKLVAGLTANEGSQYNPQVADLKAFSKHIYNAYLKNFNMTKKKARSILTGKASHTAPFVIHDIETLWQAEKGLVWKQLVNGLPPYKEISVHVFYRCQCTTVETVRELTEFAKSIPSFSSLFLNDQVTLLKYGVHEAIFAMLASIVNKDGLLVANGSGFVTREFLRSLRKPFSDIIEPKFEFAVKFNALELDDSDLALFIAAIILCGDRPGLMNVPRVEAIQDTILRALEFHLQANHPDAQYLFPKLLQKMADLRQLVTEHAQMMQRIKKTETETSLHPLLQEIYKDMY
Sequence of Peroxisome proliferator-activated receptor gamma (Homo sapiens) (P37231 whole entry, looked up): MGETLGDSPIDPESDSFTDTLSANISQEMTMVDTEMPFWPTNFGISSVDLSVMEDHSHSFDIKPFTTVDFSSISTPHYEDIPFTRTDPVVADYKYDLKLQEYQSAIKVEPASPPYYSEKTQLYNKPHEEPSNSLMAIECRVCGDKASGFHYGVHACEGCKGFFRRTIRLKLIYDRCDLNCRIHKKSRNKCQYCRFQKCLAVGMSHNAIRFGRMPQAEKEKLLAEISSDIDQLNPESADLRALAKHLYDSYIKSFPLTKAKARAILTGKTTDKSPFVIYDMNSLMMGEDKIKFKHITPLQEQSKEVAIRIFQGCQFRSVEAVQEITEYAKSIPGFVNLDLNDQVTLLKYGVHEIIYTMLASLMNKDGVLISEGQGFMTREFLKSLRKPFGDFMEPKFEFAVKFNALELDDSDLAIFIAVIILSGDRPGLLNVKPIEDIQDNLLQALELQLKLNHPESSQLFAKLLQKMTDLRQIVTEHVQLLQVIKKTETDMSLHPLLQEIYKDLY
Sequence of Aryl hydrocarbon receptor (Homo sapiens) (P35869 whole entry, looked up): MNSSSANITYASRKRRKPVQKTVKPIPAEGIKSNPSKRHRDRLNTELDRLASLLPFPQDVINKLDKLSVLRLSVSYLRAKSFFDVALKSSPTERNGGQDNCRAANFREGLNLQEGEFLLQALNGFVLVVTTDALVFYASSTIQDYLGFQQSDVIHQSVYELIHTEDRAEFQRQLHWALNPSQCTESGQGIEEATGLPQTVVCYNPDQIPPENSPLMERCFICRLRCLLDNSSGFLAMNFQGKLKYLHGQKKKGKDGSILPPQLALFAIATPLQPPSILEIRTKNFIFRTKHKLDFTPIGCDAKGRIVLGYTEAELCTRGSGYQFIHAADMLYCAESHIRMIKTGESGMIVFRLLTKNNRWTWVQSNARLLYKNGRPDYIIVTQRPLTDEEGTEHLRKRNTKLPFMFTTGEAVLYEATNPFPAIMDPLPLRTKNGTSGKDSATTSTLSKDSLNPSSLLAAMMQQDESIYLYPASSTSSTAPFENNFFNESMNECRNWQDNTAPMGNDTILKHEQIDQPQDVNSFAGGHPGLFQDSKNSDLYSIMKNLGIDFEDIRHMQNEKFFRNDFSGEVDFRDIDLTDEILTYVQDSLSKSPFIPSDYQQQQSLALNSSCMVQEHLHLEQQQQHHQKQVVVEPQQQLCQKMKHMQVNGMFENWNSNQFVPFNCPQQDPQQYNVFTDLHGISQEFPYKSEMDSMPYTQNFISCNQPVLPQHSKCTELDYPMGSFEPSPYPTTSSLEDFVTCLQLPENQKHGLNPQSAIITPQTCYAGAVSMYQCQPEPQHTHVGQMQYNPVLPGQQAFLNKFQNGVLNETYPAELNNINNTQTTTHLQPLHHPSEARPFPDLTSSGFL
Sequence of Estrogen receptor (Homo sapiens) (P03372 whole entry, looked up): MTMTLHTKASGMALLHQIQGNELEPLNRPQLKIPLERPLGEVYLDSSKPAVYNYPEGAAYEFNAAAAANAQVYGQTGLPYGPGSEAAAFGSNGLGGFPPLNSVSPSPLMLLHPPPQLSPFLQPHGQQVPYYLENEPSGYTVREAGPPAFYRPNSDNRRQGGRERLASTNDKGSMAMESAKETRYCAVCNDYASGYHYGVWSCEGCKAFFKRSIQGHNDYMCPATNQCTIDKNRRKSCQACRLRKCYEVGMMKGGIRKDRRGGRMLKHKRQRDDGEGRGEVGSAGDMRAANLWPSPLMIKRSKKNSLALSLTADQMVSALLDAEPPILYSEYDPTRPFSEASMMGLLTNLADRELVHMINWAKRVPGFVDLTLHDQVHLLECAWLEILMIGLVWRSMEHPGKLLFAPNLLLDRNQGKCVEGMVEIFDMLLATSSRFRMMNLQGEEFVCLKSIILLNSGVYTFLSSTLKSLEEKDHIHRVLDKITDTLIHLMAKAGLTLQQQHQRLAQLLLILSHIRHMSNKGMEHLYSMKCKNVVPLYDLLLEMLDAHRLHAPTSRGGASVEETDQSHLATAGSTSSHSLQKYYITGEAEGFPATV

COc1ccccc1OCCNCC(O)COc1cccc2[nH]c3ccccc3c12 (stereo unspecified)
active: [4] 21.1 µM | [8] 23.7 µM
inactive: [1] | [2] | [3] | Aromatase (Homo sapiens) | [5] | [6] | [7]

Brc1ccccc1-c1ccccc1
inactive: [9] | [5] | [10]

CSc1ccc2c(c1)N(CCC1CCCCN1C)c1ccccc1S2 (stereo unspecified)
inactive: [3] | [11] | [4] | [10]
active: [1] 23.9 µM [inconclusive] | [2] 54.7 µM | Aromatase (Homo sapiens) 27.2 µM | [13] 21.6 µM | [5] 27.2 µM | [14] 38.7 µM and 15 µM | [15] 27.2 µM and 23.7 µM | [16] 54.7 µM and 29.8 µM
inactive and 9.44 µM (active): [8]
inactive and 68.3 µM (active): [12]

CC1=C(/C=C/C(C)=C/C=C/C(C)=C\C=O)C(C)(C)CCC1
active: [15] 51.6 µM | [8] 41.3 µM
inactive: [9] | [4] | [5] | [14]

CCOC(=O)C1=C(C)NC(C)=C(C(=O)OCC)C1c1ccccc1/C=C/C(=O)OC(C)(C)C
active: [3] 6.74 µM [fluorescent] | [11] 33.5 µM | [6] 9.52 µM
inactive: [2] | [12] | [13] | [5] | [14]

O=C1NC2CCCCN2C12CCN(CCCN1c3ccccc3CCc3ccc(Cl)cc31)CC2 (stereo unspecified)
active: Aromatase (Homo sapiens) 23.7 µM | [4] 13.3 µM | [5] 23.7 µM | [14] 26.6 µM | [15] 29.8 µM | [16] 29.8 µM | [8] 29.8 µM
inactive: [2] | [3]

O=C(Oc1ccccc1)c1cccc(C(=O)Oc2ccccc2)c1
inactive: [9] | Aromatase (Homo sapiens) | [5] | [16]

CO[C@H]1C=CO[C@@]2(C)Oc3c(C)c(O)c4c(O)c(cc(O)c4c3C2=O)NC(=O)/C(C)=C\C=C/[C@H](C)[C@H](O)[C@@H](C)[C@@H](O)[C@@H](C)[C@H](OC(C)=O)[C@@H]1C
inactive and 13.8 µM (active): [13]
inactive and 21.8 µM (active): Aromatase (Homo sapiens)
inactive and 34.6 µM (active): [12]
not listed: [9] | [18]
inactive: all other assays above

COc1cccc(CCc2ccccc2OCC(CN(C)C)OC(=O)CCC(=O)O)c1 (stereo unspecified)
not listed: [4] | [5] | [6] | [8] | [9] | [14] | [16] | [18]
inactive: all other assays above

O[C@@H](c1cc(C(F)(F)F)nc2c(C(F)(F)F)cccc12)[C@H]1CCCCN1
inactive: [11] | [12] | [4] | [16]
active: [2] 23.9 µM | [3] 26.8 µM [inconclusive] | [17] 2.37 µM | Aromatase (Homo sapiens) 23.7 µM | [13] 26.6 µM | [5] 29.8 µM | [14] 29.8 µM | [15] 29.8 µM | [8] 10.6 µM

CCN(CC)CCOc1ccc(C(O)(Cc2ccc(Cl)cc2)c2ccc(C)cc2)cc1 (stereo unspecified)
active: [1] 23.9 µM [inconclusive] | Aromatase (Homo sapiens) 29.8 µM | [5] 29.8 µM | [14] 29.8 µM | [15] 21.1 µM | [8] 10.6 µM
inactive: [3] | [11] | [12] | [13] | [4]

CCC(C)c1cc([N+](=O)[O-])cc([N+](=O)[O-])c1OC(=O)OC(C)C (stereo unspecified)
inactive: [9] | [4]
active: Aromatase (Homo sapiens) 61.1 µM | [13] 54.5 µM | [5] 43.3 µM | [14] 49 µM | [15] 24.3 µM | [16] 21.9 µM

CC(C)(c1cc(Br)c(O)c(Br)c1)c1cc(Br)c(O)c(Br)c1
inactive: [9] | [12] | [5]
active: [14] 54.8 µM and 43.5 µM and 46.3 µM | [18] 23 µM | [15] 60.9 µM and 57.9 µM

C=C(c1ccc(C(=O)O)cc1)c1cc2c(cc1C)C(C)(C)CCC2(C)C
active: [1] 17.4 µM [fluorescent] | [11] 3.76 µM | [14] 19.5 µM | [15] 13.7 µM | [16] 11 µM and 21.1 µM | [8] 61.6 µM
inactive and 61.1 µM (active): Aromatase (Homo sapiens)
inactive: [17] | [12] | [13] | [4] | [5]

CC(=O)OC(OC(C)=O)c1ccc([N+](=O)[O-])o1
active: Aromatase (Homo sapiens) 17.5 µM | [13] 13.9 µM | [14] 49.8 µM | [18] 15.6 µM | [15] 62.2 µM | [8] 49.8 µM
inactive: [9] | [4]

C=C[C@](C)(O)CC[C@@H]1[C@@]2(C)CCCC(C)(C)[C@@H]2CC[C@@]1(C)O
active: [2] 54.9 µM | Aromatase (Homo sapiens) 54.5 µM | [13] 61.1 µM | [14] 49 µM | [15] 77 µM | [16] 43.6 µM | [8] 54.9 µM
inactive: [3] | [12] | [4] | [5] | [10]
